Potency and activity change, negative = inhibition data for 31 compounds are collected here from PubChem BioAssay (NCATS).

In assay [1] the test system is Zika virus NS2B-NS3 protease (unlinked complex). The experiment in a line: Primary screen GU Rhodamine qHTS for Zika virus inhibitors: Unlinked NS2B-NS3 protease assay (AID 1347159). Further: nearly all actives have a fitted effect of over 60% in size. The gist of the method: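 A qHTS format was used, with compound concentrations ranging up to 114 microM. Each compound was preincubated with 25 nM NS2B-NS3 protease, and the substrate was then added at 1.5 microM. Curves were fitted with a 4-parameter Hill model.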
On the technique in general: In qHTS, concentration-response curves come from the screen itself.

The test system of assay [2] is Zika virus NS2B-NS3 protease (linked construct). The experiment in a line: Primary screen NINDS Rhodamine qHTS for Zika virus inhibitors (AID 1347160). Further: nearly all actives have a fitted effect of over 55% in size. The gist of the method:
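Kinetic fluorescence (Ex 480 nm, Em 540 nm) over 15 min with 1.5 microM Rhodamine110 peptide and 25 nM linked protease.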

Inconclusive results are not listed. Unmarked numbers belong to inactive results. Calls of active or inactive are those of the source. The call rests on the fitted dose curve; in most records, active means well fitted inhibition curve with a large enough effect; inconclusive means small, poorly fitted or top-dose-only effect; inactive means no such curve, though single readings can be large or run the other way.
On the % scale 0 is the no-effect control and ±100 the full control effect.

`Cc1cccc(-c2[nH]ncc2-c2ccnc3ccccc23)n1`: the Potency result in assay [1] and in assay [2] was “inactive” each time.

`CNc1cc2[nH]c(=O)n(-c3ccc(NC(=O)NS(=O)(=O)c4ccc(Cl)s4)cc3)c(=O)c2cc1F`: the Potency entry in assay [1] and in assay [2] was “inactive” each time.

For the compound `CC(=O)O[C@H]1CC(C)(C)CC2[C@]13CO[C@@]21CCC2[C@@]4(C)CC[C@H](O[C@@H]5OC[C@H](O[C@@H]6O[C@H](CO)[C@@H](O)[C@H](O)[C@H]6O[C@@H]6OC[C@@H](O[C@@H]7O[C@H](CO)[C@@H](O)[C@H](O)[C@H]7O)[C@H](O)[C@H]6O)[C@H](O)[C@H]5O[C@@H]5O[C@H](CO)[C@@H](O)[C@H](O)[C@H]5O)[C@@](C)(CO)C4CC[C@@]2(C)[C@]1(C)C[C@H]3O` (some centres not stated), the activity change, negative = inhibition in assay [1] is 0.509% [at 19.1 µM]; in assay [2] it was -9.67% [at 10.7 µM].

As to `CCCC(CCC)C(=O)Nc1ccn([C@@H]2O[C@H](CO)[C@@H](O)C2(F)F)c(=O)n1`, the Potency result in assay [1] and in assay [2] was “inactive” each time.

Regarding `COc1cc(C(C)C)c(Oc2cnc(N)nc2N)cc1I`, the Potency entry in assay [1] and in assay [2] was “inactive” each time.

With `Cc1cccc(CC(=O)N2CCc3c2ccc(-c2cn(C)c4ncnc(N)c24)c3F)n1`, the Potency entry in assay [1] and in assay [2] was “inactive” throughout.

As for `COc1ccc(-c2ccc3c(N4CCOCC4C)nc(N4CCOCC4C)nc3n2)cc1CO` (configuration not stated), the Potency result in assay [1] and in assay [2] was “inactive” each time.

As to `CC(=O)c1c(C)cc2cccc(O)c2c1O[C@@H]1O[C@H](CO)[C@@H](O)[C@H](O)[C@H]1O`, the Potency entry in assay [1] and in assay [2] was “inactive” throughout.

With `C=C1CC2[C@@]3(C)C=CC(=O)C(C)(C)C3=C(O)C(=O)[C@@]2(C)C2(C(=O)OC)C(=O)C(C)OC(=O)[C@@]12C` (some centres not stated), the Potency result in assay [1] and in assay [2] was “inactive” in each case.

Take `C/C=C\NC(=O)C1NC(=O)C(CC(N)=O)NC(=O)C(NC(=O)C(=O)C(C)CC)Cc2ccc(O)c(c2)-c2cccc3c2NC(=O)C3(O)C1O` (configuration not stated): the Potency entry in assay [1] and in assay [2] was “inactive” in each case.

Turning to `COc1ccc(CCN(C)CCCOc2nsc(-c3ccccc3)n2)cc1OC`, the Potency result in assay [1] and in assay [2] was “inactive” each time.

On to `O=C(Nc1cnc(Cl)nc1)c1ccc(F)c(F)c1`, for which the Potency entry in assay [1] and in assay [2] was “inactive” in each case.

As for `Cc1nc(C(=O)N2CCC[C@H]2Cc2nnc(-c3ccccc3)o2)c(-c2ccccc2F)s1`, the Potency result in assay [1] and in assay [2] was “inactive” each time.

`C=CC(=O)N1CCCC(n2nc(-c3ccc(Oc4ccccc4)cc3)c3c(N)ncnc32)C1` (configuration not stated): the Potency entry in assay [1] and in assay [2] was “inactive” throughout.

As to `CC(C)(O)/C=C/C(=O)[C@](C)(O)[C@H]1[C@H](O)C[C@@]2(C)[C@@H]3CC=C4[C@@H](C[C@H](O[C@@H]5O[C@H](CO)[C@@H](O)[C@H](O)[C@H]5O)C(=O)C4(C)C)[C@]3(C)C(=O)C[C@]12C`, the Potency result in assay [1] and in assay [2] was “inactive” each time.

In the case of `CCCn1ncc(CN2CCCC(C(=O)c3cccc(OC(C)C)c3)C2)c1C` (configuration not stated), the Potency result in assay [1] and in assay [2] was “inactive” in each case.

In the case of `CO[C@@H]1[C@H](O)CCC2(CO2)[C@H]1[C@@]1(C)O[C@@H]1CC=C(C)C` (some centres not stated), the Potency result in assay [1] and in assay [2] was “inactive” in each case.

`COc1cc(O)cc(/C=C/c2cccc(O)c2)c1`: the Potency result in assay [1] and in assay [2] was “inactive” each time.

On to `CN1CCN(c2ccc(-c3cccc(CN4CCOCC4)c3)cc2NC(=O)c2c[nH]c(=O)cc2C(F)(F)F)CC1`, for which the Potency result in assay [1] and in assay [2] was “inactive” in each case.

As to `Cn1cc(-c2cnn3c(N)c(Br)c(C4CCCNC4)nc23)cn1` (configuration not stated), the Potency entry in assay [1] and in assay [2] was “inactive” each time.

For `N#CC(CCCN1CCC(O)(c2ccc(Cl)cc2)CC1)(c1ccccc1)c1ccccc1`, the Potency result in assay [1] and in assay [2] was “inactive” throughout.

Take `Cn1ncnc1[C@H]1c2n[nH]c(=O)c3cc(F)cc(c23)N[C@@H]1c1ccc(F)cc1`: the Potency result in assay [1] and in assay [2] was “inactive” throughout.

For `C=C1C(=O)O[C@@H]2C3=C(C)CCC[C@]3(C)CC[C@@]12O`, the Potency result in assay [1] and in assay [2] was “inactive” throughout.

On to `CC1=C2C[C@@]3(C)C(CCC[C@@H]3C)C(O)C2OC1=O` (some centres not stated), for which the Potency result in assay [1] and in assay [2] was “inactive” each time.

On to `COc1ccc(C(=O)Nc2c(Cl)cncc2Cl)cc1OC1CCCC1`, for which the Potency result in assay [1] and in assay [2] was “inactive” each time.

For the compound `O=C(NCc1ccc(OC(F)(F)F)cc1)C1c2c(F)cccc2C(=O)N1CCc1ccccn1` (configuration not stated), the Potency entry in assay [1] and in assay [2] was “inactive” each time.

For the compound `C=C(C)Cn1c(SCC(=O)c2cccs2)nc2sc3c(c2c1=O)CCCC3`, the Potency entry in assay [1] and in assay [2] was “inactive” in each case.

In the case of `Cc1cc(C(=O)Nc2cc(Oc3ccc4nc(NC(=O)C5CC5)cn4n3)ccc2C)n(C)n1`, the Potency entry in assay [1] and in assay [2] was “inactive” throughout.

With `C=C1C(=O)OC2C3=C(C)C(=O)CC3C(C)CC(O)C12` (configuration not stated), the Potency entry in assay [1] and in assay [2] was “inactive” each time.

Turning to `COc1ccc([C@H](Cc2ccncc2)c2ccccc2)cc1OC1CCCC1`, the Potency entry in assay [1] and in assay [2] was “inactive” in each case.

Consider `CCCCCCCCC(=O)N[C@H](CN1CCCC1)[C@H](O)c1ccc2c(c1)OCCO2`, for which the Potency entry in assay [1] and in assay [2] was “inactive” throughout.
